This note sets out measurements from PubChem BioAssay (EPA / NIEHS).

Several values for one entry are separate records, joined by “and”; a condition that tells them apart may be missing. Equal values may be shown once. A structure can be active in one record and inactive in another. Activity calls are given as the source filed them. Rule for the calls: active = hit-call score of the fitted dose curve at least 0.9, where 1 is the maximum; inactive = score below 0.9.

Read-out in experiment [1]: Interleukin 2 (IL2), IL2 (gene 3558)
In words: BSK_BT_xIL2: BioMAP Diversity Plus: BT Assay for Interleukin 2 (IL2) Biomarker Activity (AID 2284245). The note with it: primary human B cells with PBMC. The method in brief:
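Co-cultures of primary human B cells and PBMC are treated with chemical and sampled at 24 h. IL-2 secretion is quantified by Luminex xMAP, with DMSO-treated wells as baseline.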

Read-out in experiment [2]: Basic fibroblast growth factor (bFGF), FGF2 (gene 2247)
In words: BSK_MyoF_bFGF: BioMAP Diversity Plus: MyoF Assay for Basic fibroblast growth factor (bFGF) Biomarker Activity (AID 2284246). The settings on record: primary human lung fibroblasts. Summed up:
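Fibroblasts from human lung, 24 h dosing. bFGF by ELISA; gain of signal over DMSO.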

Read-out in experiment [3]: Collagen IV, COL4A1 (gene 1282)
In words: BSK_MyoF_CollagenIV: BioMAP Diversity Plus: MyoF Assay for Collagen IV Biomarker Activity (AID 2284247). The settings on record: primary human lung fibroblasts. The method in brief:
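Lung fibroblasts (human primary) treated with chemicals were assayed after 24 h for Collagen IV using an ELISA, with DMSO serving as negative control and baseline for a positive-direction fit.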

Read-out in experiment [4]: Plasminogen activator inhibitor-1 (PAI1), SERPINE1 (gene 5054)
In words: BSK_MyoF_PAI1: BioMAP Diversity Plus: MyoF Assay for Plasminogen activator inhibitor-1 (PAI1) Biomarker Activity (AID 2284256).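 For outcome: PAI-1 protein level measured by ELISA in fibroblast cultures; PAI-1 read 24 h after compound addition.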 The note with it: primary human lung fibroblasts. The method in brief: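 MyoF lung fibroblasts, human primary; compound 24 h; PAI-1 ELISA; positive-direction fit vs DMSO baseline; parallel SRB total-protein staining for cytotoxicity.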

Read-out in experiment [5]: Interleukin-8 (IL8), CXCL8 (gene 3576)
In words: BSK_MyoF_IL8: BioMAP Diversity Plus: MyoF Assay for Interleukin-8 (IL8) Biomarker Activity (AID 2284261). The settings on record: primary human lung fibroblasts. The method in brief: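 Lung fibroblasts (human primary) → chemical exposure → 24 h → IL-8 measured by ELISA. Signal increase scored versus DMSO control.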

Read-out in experiment [6]: Decorin, DCN (gene 1634)
In words: BSK_MyoF_Decorin: BioMAP Diversity Plus: MyoF Assay for Decorin Biomarker Activity (AID 2284265). The note with it: primary human lung fibroblasts. The method in brief: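 ELISA readout of decorin, 24 h post-dosing; primary human lung fibroblast (MyoF) culture; gain-of-signal fit vs DMSO baseline.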

Experiment [7] can be described thus: BSK_MyoF_SRB: Viability Assessment in the BioMAP Diversity Plus: MyoF Assay (AID 2284267).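 Note: total protein by SRB absorbance in parallel cultures as cytotoxicity measure; cells assessed 24 h after compound addition.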 The settings on record: primary human lung fibroblasts. The method in brief: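 In this viability endpoint, fibroblasts from human lung are treated for 24 h, TCA-fixed, SRB-stained (0.1%) and read at 560 nm. Gain of signal relative to DMSO defines activity.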
Read-out in experiment [8]: Matrix Metallopeptidase 1 (MMP1), MMP1 (gene 4312)
In words: BSK_MyoF_MMP1: BioMAP Diversity Plus: MyoF Assay for Matrix Metallopeptidase 1 (MMP1) Biomarker Activity (AID 2284268). The note with it: primary human lung fibroblasts. Summed up: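 Cells: human lung fibroblasts. Exposure: 24 h chemical dosing. Detection: ELISA for MMP1. Analysis: upward fitting against DMSO negative control.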

Read-out in experiment [9]: TIMP metallopeptidase inhibitor 1 (TIMP1), TIMP1 (gene 7076)
In words: BSK_MyoF_TIMP1: BioMAP Diversity Plus: MyoF Assay for TIMP metallopeptidase inhibitor 1 (TIMP1) Biomarker Activity (AID 2284269). The settings on record: primary human lung fibroblasts. The method in brief:
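Fibroblasts from human lung are dosed with chemical, cultured 24 h, and assayed for TIMP-1 by ELISA. Increases over the DMSO baseline are scored, with SRB total-protein staining run in parallel for cytotoxicity.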

Read-out in experiment [10]: Collagen I, COL1A1 (gene 1277)
In words: BSK_hDFCGF_CollagenI: BioMAP Diversity Plus: hDFCGF Assay for Collagen I Biomarker Activity (AID 2284250). The settings on record: primary human foreskin fibroblasts. The method in brief: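 Readout: Collagen I by ELISA after 24 h compound treatment of primary human foreskin fibroblasts. Endpoint analysed for increases relative to DMSO; total protein by SRB in parallel wells flagged cytotoxicity.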

Read-out in experiment [11]: Interferon-inducible T-cell alpha chemoattractant (ITAC), CXCL11 (gene 6373)
In words: BSK_hDFCGF_ITAC: BioMAP Diversity Plus: hDFCGF Assay for Interferon-inducible T-cell alpha chemoattractant (ITAC) Biomarker Activity (AID 2284251). The settings on record: primary human foreskin fibroblasts. The method in brief:
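Measured by ELISA, the chemokine level serves as the endpoint in human skin fibroblast primary cultures 24 h after compound addition. Increases relative to DMSO-treated wells define activity.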

Read-out in experiment [12]: Plasminogen activator inhibitor-1 (PAI1), SERPINE1 (gene 5054)
In words: BSK_KF3CT_PAI1: BioMAP Diversity Plus: KF3CT Assay for Plasminogen activator inhibitor-1 (PAI1) Biomarker Activity (AID 2284252). The note with it: primary human keratinocytes with fibroblasts. The method in brief:
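In this co-culture of primary human keratinocytes and foreskin fibroblasts, PAI-1 was measured by ELISA at 24 h and fitted upward from DMSO.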

Read-out in experiment [13]: Interleukin-8 (IL8), CXCL8 (gene 3576)
In words: BSK_KF3CT_IL8: BioMAP Diversity Plus: KF3CT Assay for Interleukin-8 (IL8) Biomarker Activity (AID 2284254). The settings on record: primary human keratinocytes with fibroblasts. The method in brief:
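IL-8 read-out: ELISA, 24 h post-dose, human skin primary co-culture (keratinocytes + foreskin fibroblasts). DMSO = baseline; positive-direction fit.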

Read-out in experiment [14]: Intercellular Adhesion Molecule 1 (ICAM1), ICAM1 (gene 3383)
In words: BSK_BE3C_ICAM1: BioMAP Diversity Plus: BE3C Assay for Intercellular Adhesion Molecule 1 (ICAM1) Biomarker Activity (AID 2284278).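 Note: cell-surface ICAM-1 protein level quantified by ELISA.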 The note with it: primary human bronchial epithelial cells. Summed up:
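hu bronchial epithelial primary cells, 24 h cpd exposure, ICAM-1 ELISA; gain-of-signal fit vs DMSO baseline.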

Read-out in experiment [15]: Interferon-inducible T-cell alpha chemoattractant (ITAC), CXCL11 (gene 6373)
In words: BSK_BE3C_ITAC: BioMAP Diversity Plus: BE3C Assay for Interferon-inducible T-cell alpha chemoattractant (ITAC) Biomarker Activity (AID 2284279). The settings on record: primary human bronchial epithelial cells. The method in brief:
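BE3C cells (human primary bronchial epithelium), 24 h compound exposure, I-TAC by ELISA, DMSO = negative control/baseline, positive fitting direction.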

Read-out in experiment [16]: Interleukin-8 (IL8), CXCL8 (gene 3576)
In words: BSK_BE3C_IL8: BioMAP Diversity Plus: BE3C Assay for Interleukin-8 (IL8) Biomarker Activity (AID 2284280). The settings on record: primary human bronchial epithelial cells. Summed up:
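Dose human bronchial epithelial cells with chemical; incubate 24 h; quantify IL-8 by ELISA; fit response upward versus DMSO controls.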

Read-out in experiment [17]: Epidermal growth factor receptor (EGFR), EGFR (gene 1956)
In words: BSK_BE3C_EGFR: BioMAP Diversity Plus: BE3C Assay for Epidermal growth factor receptor (EGFR) Biomarker Activity (AID 2284281). The note with it: primary human bronchial epithelial cells. The method in brief:
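ELISA read-out of EGFR levels on human bronchial epithelial primary cells collected 24 h post-dosing. DMSO served as negative control and baseline for gain-of-signal fitting.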

Read-out in experiment [18]: KRT18 (gene 3875)
In words: BSK_BE3C_Keratin818: BioMAP Diversity Plus: BE3C Assay for Keratin 818 Biomarker Activity (AID 2284282). The settings on record: primary human bronchial epithelial cells. Summed up:
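In this multiplexed primary-cell system, bronchial epithelial cells were dosed and harvested at 24 h. Keratin 8/18 was determined by ELISA and analysed for increases over DMSO controls.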

Read-out in experiment [19]: Matrix Metallopeptidase 9 (MMP9), MMP9 (gene 4318)
In words: BSK_BE3C_MMP9: BioMAP Diversity Plus: BE3C Assay for Matrix Metallopeptidase 9 (MMP9) Biomarker Activity (AID 2284283). The settings on record: primary human bronchial epithelial cells. Summed up:
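ELISA read-out of MMP-9 after 24 h compound exposure of human lung bronchial epithelial primary cells (BE3C). Fit in gain direction vs DMSO negative control; total protein by SRB in parallel cultures flagged overt cytotoxicity.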

Read-out in experiment [20]: Plasminogen activator inhibitor-1 (PAI1), SERPINE1 (gene 5054)
In words: BSK_CASM3C_PAI1: BioMAP Diversity Plus: CASM3C Assay for Plasminogen activator inhibitor-1 (PAI1) Biomarker Activity (AID 2284284).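 Note: PAI-1 protein level measured by ELISA 24 h after dosing.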 The settings on record: primary human coronary artery smooth muscle cells.

Take `O=c1c2ccccc2oc2ccccc12`: the outcome in [1], in [2], in experiment [3], in experiment [4], in [5] and in experiment [6] was inactive. For the same compound, the outcome in experiment [7], in experiment [8] and in [9] was inactive.

For `CCOc1nc(F)cc2nc(S(=O)(=O)Nc3c(Cl)cccc3C(=O)OC)nn12`, the result in [1], in experiment [2], in experiment [3], in experiment [4], in experiment [5] and in [6] was inactive. The result in [7], in experiment [8] and in experiment [9] was inactive.

As to `COCc1c(C(C)C)nc(C(C)C)c(/C=C/[C@@H](O)C[C@@H](O)CC(=O)O)c1-c1ccc(F)cc1`, the AC50 was 0.58 µM (active) in [1], 0.15 µM (active) in experiment [4] and 0.0515 µM (active) in experiment [8]. Besides, the result in experiment [2], in [3], in experiment [6] and in [9] was inactive.

With `C=CC(=O)OCC(Br)CBr` (stereo not given), the concentration at half-maximal activity (AC50) in [1] was 24.5 µM (active); in [2], 37.5 µM (active); in [3], 3.97 µM (active); in experiment [4] it was 7.93 µM (active); in experiment [7], 20 µM (active); in [9], 20 µM (active). The outcome in experiment [5], in [6] and in experiment [8] was inactive.

`Nc1ccc(N)c(Cl)c1`: the half-maximal activity concentration (AC50) is 26.7 µM (active) in experiment [10]; 23.4 µM (active) and 22.6 µM (active) in experiment [11]; 13.1 µM (active) and 26.5 µM (active) in [12]; 5.71 µM (active) in experiment [16]; 15.2 µM (active) and 7.82 µM (active) in experiment [19]. In addition, the outcome in experiment [10], in experiment [13], in experiment [14], in experiment [15], in [16] and in experiment [17] was inactive. Moreover, the outcome in [18] and in experiment [20] was inactive.

On to `C=C[Si](OC(C)=O)(OC(C)=O)OC(C)=O`, for which the result in experiment [10], in [11], in experiment [12], in experiment [13], in [14] and in experiment [15] was inactive. In addition, the result in experiment [16], in experiment [17], in experiment [18], in [19] and in experiment [20] was inactive.

For the compound `CCCCC/C=C\C/C=C\CCCCCCCC(=O)OC`, the AC50 is 28.9 µM (active) in experiment [1] and 31.2 µM (active) in experiment [8]. Besides, the outcome in experiment [2], in experiment [3], in [4], in experiment [5], in [6] and in [7] was inactive. Besides, in experiment [9], the outcome was inactive.

`C#CC1(O)CC[C@H]2[C@@H]3CCC4=CCCC[C@@H]4[C@H]3CC[C@@]21C` (stereo not given in full): the AC50 in experiment [1] is 31.6 µM (active); in [2] it was 33 µM (active); in experiment [4], 32 µM (active); in [5], 30.4 µM (active); in [6], 31.4 µM (active); in experiment [7] it was 30.1 µM (active). Besides, the AC50 in experiment [9] is 33.1 µM (active). Besides, the outcome in experiment [3] and in experiment [8] was inactive.

For the compound `CCO[Si](CCCN=C=O)(OCC)OCC`, the outcome in experiment [1], in [2], in [3], in [4], in experiment [5] and in experiment [6] was inactive. For the same compound, the result in experiment [7], in experiment [8] and in [9] was inactive.

As usually defined, the AC50 is the midpoint of the concentration-response curve, whichever way the signal moves.
